# SMARCA2 act: activators of SMARCA2 function | activation, % at 9.1 µM | 370,000 tested, 1% active | MG213 cells, MMTV-luciferase reporter, dexamethasone, overnight | AID 652017; in the data active means activation above about 7.8%;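 further: 0% = vehicle wells and 100% = reference activator wells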
# FAS TE block: blocks the thioesterase domain of human fatty acid synthase | inhibition, % at 15 µM | P49327 | recombinant FAS-TE, OMFH fluorogenic substrate, fluorescence endpoint | 360,000 tested, 0.67% active;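 active means compounds whose normalised, plate-corrected inhibition of enzyme fluorescence in the single-dose primary screen is 50% or more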;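 further: 0% = DMSO with enzyme and 100% = substrate without enzyme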
# Target sequence (P49327 whole entry, looked up, the tested form may be a part): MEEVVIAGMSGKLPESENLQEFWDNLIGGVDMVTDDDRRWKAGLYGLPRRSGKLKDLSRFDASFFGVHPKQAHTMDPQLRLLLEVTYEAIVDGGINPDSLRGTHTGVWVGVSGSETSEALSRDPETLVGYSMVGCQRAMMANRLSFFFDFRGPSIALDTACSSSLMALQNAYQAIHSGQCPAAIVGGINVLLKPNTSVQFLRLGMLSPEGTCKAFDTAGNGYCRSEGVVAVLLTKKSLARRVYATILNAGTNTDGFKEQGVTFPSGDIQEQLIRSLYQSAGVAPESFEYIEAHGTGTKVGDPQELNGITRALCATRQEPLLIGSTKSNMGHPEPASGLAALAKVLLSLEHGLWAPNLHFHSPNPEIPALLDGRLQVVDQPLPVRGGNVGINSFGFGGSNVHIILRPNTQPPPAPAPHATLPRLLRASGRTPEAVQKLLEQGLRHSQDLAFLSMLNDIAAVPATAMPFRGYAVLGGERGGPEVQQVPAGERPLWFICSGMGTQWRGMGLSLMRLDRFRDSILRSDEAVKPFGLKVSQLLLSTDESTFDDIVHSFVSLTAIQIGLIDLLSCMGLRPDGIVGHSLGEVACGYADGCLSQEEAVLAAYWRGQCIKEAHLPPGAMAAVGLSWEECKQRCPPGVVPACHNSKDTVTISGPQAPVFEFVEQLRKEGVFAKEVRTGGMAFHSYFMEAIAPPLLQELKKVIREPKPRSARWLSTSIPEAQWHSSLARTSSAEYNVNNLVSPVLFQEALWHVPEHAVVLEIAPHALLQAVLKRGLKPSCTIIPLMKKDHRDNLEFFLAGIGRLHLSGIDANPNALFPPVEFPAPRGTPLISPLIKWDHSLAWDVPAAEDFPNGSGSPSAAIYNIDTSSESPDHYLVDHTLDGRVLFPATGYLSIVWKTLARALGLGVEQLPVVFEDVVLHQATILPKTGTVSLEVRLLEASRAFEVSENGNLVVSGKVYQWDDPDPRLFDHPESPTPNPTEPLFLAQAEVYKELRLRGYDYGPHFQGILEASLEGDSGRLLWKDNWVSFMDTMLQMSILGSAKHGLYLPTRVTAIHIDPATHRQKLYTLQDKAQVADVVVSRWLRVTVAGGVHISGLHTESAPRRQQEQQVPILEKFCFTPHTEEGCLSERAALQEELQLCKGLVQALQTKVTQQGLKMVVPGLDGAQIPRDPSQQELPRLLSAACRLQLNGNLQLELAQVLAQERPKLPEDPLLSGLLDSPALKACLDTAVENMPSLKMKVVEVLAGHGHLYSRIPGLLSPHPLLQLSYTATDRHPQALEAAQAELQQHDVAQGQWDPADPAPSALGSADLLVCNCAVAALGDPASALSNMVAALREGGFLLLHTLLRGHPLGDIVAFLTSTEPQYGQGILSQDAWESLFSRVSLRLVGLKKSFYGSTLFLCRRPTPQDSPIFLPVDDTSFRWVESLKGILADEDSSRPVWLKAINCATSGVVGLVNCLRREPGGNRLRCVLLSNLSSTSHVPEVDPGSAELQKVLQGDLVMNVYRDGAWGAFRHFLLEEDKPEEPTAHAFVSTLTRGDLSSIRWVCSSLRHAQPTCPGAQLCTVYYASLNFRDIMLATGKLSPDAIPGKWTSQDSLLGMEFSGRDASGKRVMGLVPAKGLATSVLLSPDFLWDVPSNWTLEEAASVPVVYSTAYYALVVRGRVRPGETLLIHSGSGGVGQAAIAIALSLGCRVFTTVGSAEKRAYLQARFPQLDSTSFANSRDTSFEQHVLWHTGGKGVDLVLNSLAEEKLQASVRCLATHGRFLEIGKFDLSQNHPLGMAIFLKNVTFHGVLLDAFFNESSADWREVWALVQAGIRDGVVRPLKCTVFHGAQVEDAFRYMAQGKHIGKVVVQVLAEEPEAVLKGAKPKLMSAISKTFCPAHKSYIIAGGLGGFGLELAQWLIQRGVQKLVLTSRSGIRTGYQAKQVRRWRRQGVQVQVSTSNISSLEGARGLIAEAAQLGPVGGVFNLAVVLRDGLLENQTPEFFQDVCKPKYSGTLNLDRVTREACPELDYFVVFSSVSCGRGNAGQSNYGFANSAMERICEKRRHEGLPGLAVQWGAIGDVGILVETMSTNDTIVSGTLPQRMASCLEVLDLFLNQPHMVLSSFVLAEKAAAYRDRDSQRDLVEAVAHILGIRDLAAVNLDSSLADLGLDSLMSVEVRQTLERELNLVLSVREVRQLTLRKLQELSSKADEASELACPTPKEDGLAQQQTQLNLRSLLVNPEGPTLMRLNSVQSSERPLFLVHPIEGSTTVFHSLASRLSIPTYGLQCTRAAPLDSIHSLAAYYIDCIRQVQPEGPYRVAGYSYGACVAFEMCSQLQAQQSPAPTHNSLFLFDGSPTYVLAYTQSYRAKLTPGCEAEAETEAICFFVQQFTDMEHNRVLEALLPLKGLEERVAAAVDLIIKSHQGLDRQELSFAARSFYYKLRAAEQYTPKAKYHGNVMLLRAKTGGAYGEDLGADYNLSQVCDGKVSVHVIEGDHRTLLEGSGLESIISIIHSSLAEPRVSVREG
# KLK7 zymogen act: activates the human kallikrein-7 zymogen; P49862; purified proKLK7, EDANS-DABCYL substrate fluorescence; 100% is mature enzyme control, 0% vehicle; activation, % at 7 µM; 370,000 tested, 0.9% active;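 active means activation above the mean of all tested compounds plus 3 SD, computed per campaign excluding outliers beyond control limits, cut at about 13% in these data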
# FXN GAA850 act: increases GAA850 frataxin promoter reporter activity; 360,000 tested, 0.56% active; HEK293 lucGAA850 FXN promoter luciferase reporter, 24 h; percent of 10 µM SAHA response; activation, % at 6 µM; AID 540364;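 active means activation above the average of all compounds screened plus 3 SD, cutoff fixed separately per campaign, cut at about 7.5% in these data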;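 further: 0% = DMSO wells and 100% = 10 µM SAHA wells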
# FAS-TE conf: confirmation of human fatty acid synthase thioesterase inhibitors; shares compounds with FAS TE block; recombinant FAS-TE, OMFH fluorogenic substrate, fluorescence; inhibition, % at 15 µM; 2,300 tested, 45% active; AID 624325;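 active means compounds inhibiting the enzyme by at least 50% at 15 µM in any one of the replicates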;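 further: 0% = enzyme with DMSO only and 100% = wells lacking enzyme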
# Starred values were filed as active, the others as inactive; . = no result given. In the library only some 2.9% were active in any assay of this set; here they are far more common.
SMILES,SMARCA2 act,FAS TE block,KLK7 zymogen act,FXN GAA850 act,FAS-TE conf
Cc1cc(/C=C(\C#N)c2nc3ccccc3[nH]2)c(C)n1C,-1.1,-13.2,-4.0,2.1,.
COc1ccccc1NC(=O)N1CCCC1C(=O)NCCc1ccccc1 (stereo unspecified),-3.1,-5.4,-0.7,-0.6,.
COc1ccc2c(c1)OC[C@H]1[C@H]2N2C(=O)c3cc(OC)ccc3NC(=O)[C@@]2(C)[C@H]1c1ccccc1,1.6,95.0*,-2.5,-10.8,54.4*
COc1ccc2c(c1)OC[C@H]1[C@H]2N2C(=O)c3cc(F)ccc3NC(=O)[C@@]2(C)[C@H]1c1ccccc1,-0.3,74.4*,-0.8,-5.9,1.7
COC(=O)[C@@]1(Cc2ccc(OC)cc2)[C@H]2c3cc(C(=O)N4CCCC4)n(Cc4ccsc4Br)c3C[C@H]2CN1C(=O)c1ccccc1,-6.4,51.0*,-0.3,.,23.5
Cc1csc(C(=O)O)c1-n1cccc1,0.1,-3.4,0.3,0.7,.
COC(=O)N1C(=O)[C@](c2ccccc2)(C2CCCC2)N1C(=O)OC,0.1,80.5*,-0.7,2.4,90.4*
Cc1ccc2c(=O)n3c(nc2c1)C(Cc1ccccc1)NC(=O)c1cc2ccccc2cc1-3 (stereo unspecified),-5.0,76.4*,-2.7,-4.7,35.8
O=C(Nn1c(C2CCCCC2)nc2ccccc2c1=O)c1ccc([N+](=O)[O-])cc1Cl,-3.9,61.5*,0.2,1.5,43.0*
O=C1C2C3C=CC(c4ccccc4)(C2C(=O)N1c1cccc(Cl)c1)C1C(=O)N(c2cccc(Cl)c2)C(=O)C31 (stereo unspecified),-5.0,65.2*,-0.1,1.3,39.5
O=C(Nc1cccc(-c2cn3cccnc3n2)c1)c1cccs1,-2.8,-16.1,7.8,2.2,.
CCOC(=O)c1oc2ccc3c(c2c1C)C(=O)CC1(CCN(C(=O)OCC)CC1)O3,0.0,8.9,-0.1,1.7,.
CCCCN(C(=O)COC(=O)c1nc2nccc(C)n2n1)C1CCS(=O)(=O)C1 (stereo unspecified),-1.2,-6.3,-0.1,-0.4,.
COc1ccc(CCNC(=O)C2CC(c3ccccc3C(F)(F)F)=NO2)cc1 (stereo unspecified),-1.1,-5.5,0.2,0.6,.
Cc1cccc(NC(=O)CN(C)S(=O)(=O)c2ccc(Cl)cc2)n1,1.4,-4.0,0.5,-0.4,.
COc1cccc(CC(=O)OCC(=O)NC2(C#N)CCCCC2)c1,-1.2,-7.4,0.1,-0.6,.
O=C(Nc1ccccc1[N+](=O)[O-])OCC=Cc1ccccc1,-0.9,55.3*,0.4,1.9,59.1*
COc1ccc(O)c(C(=O)c2cnn(S(=O)(=O)c3ccc(C)cc3)c2)c1,-1.1,25.6,1.3,0.3,.
O=C1c2ccccc2C(=O)N1CCCCN(C(=O)c1cc([N+](=O)[O-])cc([N+](=O)[O-])c1)c1ccc(Cl)cc1,-0.9,54.0*,0.6,0.4,25.7
Cc1nc2ccccc2c2nc(NC(=O)C(F)(F)F)nn12,2.3,-2.8,0.0,4.3,.
CC(=O)NCCC(=O)Nc1cc(S(=O)(=O)Nc2ccc(Cl)cc2)ccc1N1CCCC1,-3.4,1.7,-0.3,-1.0,.
COCc1cc(C)nc(SCC[N+](C)(C)CC(=O)Nc2ccccc2)c1C#N,2.3,52.9*,-0.4,-2.6,62.7*
COc1cccc(-c2cc(NC=O)c3ncc(-c4cccc(C(=O)N(C)C)c4)n3c2)c1,-3.0,2.7,-0.7,2.8,.
COc1cc(OC)c(-c2nn3c(-c4ccco4)nnc3s2)cc1OC,-0.7,-4.2,-28.9,1.4,.
CCOC1=C2[C@H](c3ccccc3)N(S(=O)(=O)c3ccc(C)cc3)C(C(C)(C)C)[C@H]2C(C#N)(C#N)C(C#N)(C#N)C1 (stereo partly specified),-5.0,77.5*,-0.3,.,11.9
CC(C)(C)OC(=O)N[C@@H](CCCCNC(=O)OCc1ccccc1)c1nnc([C@H](CCCCNC(=O)OCc2ccccc2)NC(=O)OC(C)(C)C)o1,.,65.5*,.,0.2,27.0
CCOC(=O)CN(C(=O)COc1nc(-c2ccccc2)cc(C)c1C#N)c1cccc(OC)c1,-3.4,52.0*,0.1,-4.3,3.4
Cc1cc(C)n(-c2cc(N3CCN(S(=O)(=O)c4ccc(Br)cc4)CC3)ccc2[N+](=O)[O-])n1,0.7,50.7*,0.8,-4.2,12.4
CC(C)C[C@H]1C(=O)N2CCC[C@H]2[C@]2(O)O[C@](NC(=O)[C@@H]3C=C4c5cccc6[nH]c(Br)c(c56)CC4N(C)C3)(C(C)C)C(=O)N12 (stereo partly specified),-3.8,75.6*,0.4,-9.4,24.3
